# Data taken from the supplement of paper PMC4166925.
# ± gives the standard deviation of the averaged measurements. The full ranking holds about 33,000 sequences; the median of “E-score (dimensionless, -0.5 to 0.5)” is about -0.049, and the highest 2% start at about 0.37. The sample holds the highest values, similar sequences and a random draw of the others, so the mix is not that of the screen.
# Test system: T1, PmTbr T-box DNA-binding domain (GST fusion)
# T1 sequence: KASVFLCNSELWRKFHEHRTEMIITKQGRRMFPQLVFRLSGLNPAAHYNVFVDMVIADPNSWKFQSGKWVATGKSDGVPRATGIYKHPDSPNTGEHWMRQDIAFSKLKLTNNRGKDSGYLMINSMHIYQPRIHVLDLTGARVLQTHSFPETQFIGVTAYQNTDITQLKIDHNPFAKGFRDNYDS
# Assay: PBM E-score of 8-mer (E-score (dimensionless, -0.5 to 0.5)); Tbr is Tbrain of the sea star Patiria miniata (Pm) or the sea urchin Strongylocentrotus purpuratus (Sp); higher = stronger binding preference
# Conditions: the construct has about 5 more residues each side
# Procedure, shortened: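 Primer extension turned Universal Agilent oligonucleotide arrays double-stranded. They were incubated with 200 nM protein in PBS (pH 7.5); the protein was a GST-fused Tbr T-box DNA-binding domain expressed in BL21 E. coli at 20 °C and purified on glutathione. Every ungapped 8-mer was scored from the scanned, quantified probe intensities, and the Universal PBM Analysis Suite gave each an enrichment E-score averaged over duplicate arrays.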
row,Sequence,PBM E-score of 8-mer
1,GACAACAC,0.391 ± 0.014
2,AAATAGGT,0.0404 ± 0.07
3,GTTGCTCA,0.0245 ± 0.051
4,CTGTCAAA,0.266 ± 0.04
5,ATAGGTGA,0.345 ± 0.028
6,CTTTGTCC,0.109 ± 0.0064
7,AACACACT,0.229 ± 0.021
8,AGTGCTAT,0.27 ± 0.0047
9,CTTCTCGC,0.229 ± 0.027
10,CAATAGTG,0.127 ± 0.061
11,TGCGAGAA,0.3906 ± 0.0012
12,AGGCGTAG,0.0703 ± 0.0097
13,CAGTCCTC,-0.118 ± 0.032
14,CCGTTAGA,0.0408 ± 0.021
15,AGCGTTAA,0.265 ± 0.06
16,ATTCTCGG,-0.082 ± 0.071
17,CGTGTGAG,0.363 ± 0.013
18,GGAGGAGA,-0.011 ± 0.0051
19,ACGCGAAC,0.203 ± 0.043
20,GTGCGAAC,0.4794 ± 0.0017
21,CACCTCTC,0.419 ± 0.023
22,CGAGGTTA,0.0486 ± 0.017

row,Sequence,PBM E-score of 8-mer
1,CTGACAAC,0.257 ± 0.012
2,TGTGCAAA,0.197 ± 0.043
3,GTGTGTTA,0.274 ± 0.012
4,CGACGCAC,-0.0252 ± 0.048
5,AAAGTGTG,0.435 ± 0.012
6,ACACCTTA,0.4762 ± 0.00075
7,ACACCGGT,0.22015 ± 2.8e-05
8,AAACCTAG,0.113 ± 0.032
9,CACACCTG,0.478 ± 0.0049
10,AGCACCGC,0.0529 ± 0.038
11,CCAGACCA,-0.0405 ± 0.051
12,CCAAGGGA,0.0414 ± 0.029
13,GACAACAA,0.194 ± 0.046
14,CCGACACG,0.261 ± 0.013
15,ACATCGTA,-0.0767 ± 0.038
16,TCACTTCA,0.186 ± 0.021
17,TCCTAGAA,-0.0822 ± 0.13
18,AGATGTTG,0.0167 ± 0.014
19,AATTCGCA,0.339 ± 0.032
20,ACATTTCA,0.125 ± 0.0075
21,CACTTTCG,0.258 ± 0.004
22,ACACATAT,0.386 ± 0.0052

row,Sequence,PBM E-score of 8-mer
1,GCACAACA,0.17 ± 0.013
2,GAACGACA,0.106 ± 0.025
3,CACCTGCC,0.406 ± 0.021
4,GCAACACA,0.311 ± 0.0054
5,CGTGTGAA,0.4524 ± 0.0013
6,CGACTTCC,-0.183 ± 0.002
7,AGCGTTCG,0.214 ± 0.068
8,CCACAACA,0.203 ± 0.049
9,ATAGCCAA,-0.2 ± 0.05
10,AGTGTTTG,0.275 ± 0.036
11,CTCCGTCC,-0.281 ± 0.02
12,CATAACAC,0.42 ± 0.0089
13,AACCTGAG,0.0264 ± 0.17
14,CACCTCTA,0.44129 ± 0.00038
15,ATGAGAAC,-0.0696 ± 0.046
16,ACGCTAAT,0.114 ± 0.018
17,CACCCCCG,0.216 ± 0.014
18,CTCACCGC,0.055 ± 0.076
19,CGGGTGTC,0.4001 ± 0.002
20,ATTGACAG,0.15 ± 0.052
21,ACACCTAC,0.4763 ± 0.0017
22,ACGGCCAT,-0.105 ± 0.12

row,Sequence,PBM E-score of 8-mer
1,AACCCTGA,-0.108 ± 0.0053
2,AAACCATC,-0.0959 ± 0.018
3,CGAGGCCC,-0.297 ± 0.064
4,CACTTAAA,0.158 ± 0.01
5,CTGTCGGA,0.101 ± 0.044
6,ACTAGCAC,0.381 ± 0.013
7,TACCTCAA,-0.132 ± 0.028
8,ACAACACC,0.435 ± 0.023
9,ACACCACA,0.377 ± 0.008
10,AGTGATAA,0.317 ± 0.052
11,TTGCCAAA,0.11 ± 0.066
12,ACACACCC,0.327 ± 0.015
13,GCTGTTAC,0.0246 ± 0.042
14,CCCGGTCG,-0.111 ± 0.059
15,ATCACGCA,0.167 ± 0.0099
16,CTTTCGCC,-0.0672 ± 0.025
17,GATACTTA,-0.121 ± 0.055
18,GACCTACC,-0.153 ± 0.0062
19,GCTAACCC,0.00156 ± 0.0032
20,CACACATG,0.352 ± 0.0023
21,CACCTAAA,0.368 ± 0.0085
22,AATGTGTA,0.226 ± 0.029
